Measured values reported in PubChem BioAssay (NCI).
This is part of a sample that, as a whole, favours compounds with a hit. Of some 83,000 tested, about 20% had one in any assay.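 Treatment: one concentration, 48 hours, 96-well format. Scoring: percent growth, with anything below 10 considered active.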 A number with no mark means an inactive call. Activity calls are given as the source filed them.

Tests used:
Experiment in all cases: NCI-60 one-dose screen, 48 h (100 = growth as untreated, 0 = no growth, -100 = all killed)
Settings in all cases: 10 µM unless noted
NCI-H23 lung = system: NCI-H23 lung
NCI-H322M lung = system: NCI-H322M lung
HOP-62 NSCLC = system: HOP-62 NSCLC
NCI-H460 lung = system: NCI-H460 lung
HOP-92 NSCLC = system: HOP-92 NSCLC
NCI-H522 lung = system: NCI-H522 lung
A549/ATCC NSCLC = system: A549/ATCC NSCLC
786-0 renal = system: 786-0 renal
COLO 205 colon = system: COLO 205 colon
DU-145 prostate = system: DU-145 prostate
K-562 leukemia = system: K-562 leukemia
MALME-3M melanoma = system: MALME-3M melanoma
MDA-MB-231 breast = system: MDA-MB-231 breast
RXF 393 renal = system: RXF 393 renal
SF-268 CNS = system: SF-268 CNS
SF-295 CNS = system: SF-295 CNS
SF-539 CNS = system: SF-539 CNS
UACC-257 melanoma = system: UACC-257 melanoma
M14 melanoma = system: M14 melanoma
HCT-15 colon = system: HCT-15 colon

Row | Compound | growth (NCI-H23 lung) | growth (NCI-H322M lung) | growth (HOP-62 NSCLC) | growth (NCI-H460 lung) | growth (HOP-92 NSCLC) | growth (NCI-H522 lung) | growth (A549/ATCC NSCLC) | growth (786-0 renal) | growth (COLO 205 colon) | growth (DU-145 prostate) | growth (K-562 leukemia) | growth (MALME-3M melanoma) | growth (MDA-MB-231 breast) | growth (RXF 393 renal) | growth (SF-268 CNS) | growth (SF-295 CNS) | growth (SF-539 CNS) | growth (UACC-257 melanoma) | growth (M14 melanoma) | growth (HCT-15 colon)
1 | O=C(NC1C(O)OC(CO)C(O)C1O)NS(=O)(=O)c1ccc(Cl)cc1 (stereo not given) | 104% | 99.5% | 92.9% | 104% | 101% | 100% | 109% | 104% | 114% | 108% | 108% | 104% | 103% | 115% | 98.7% | 103% | 101% | 104% | 102% | 102%
2 | COc1ccc(-c2nc(-c3ccccn3)c(-c3ccccn3)n2CC(C)C)cc1OC1CCCC1 | 31.2% | 9.32% (active) | 28.3% | 5.25% (active) | 35.2% | 20.8% | 8.04% (active) | 24.5% | 12.1% | 28.7% | 10.4% | 16.5% | 30.8% | 19.3% | 19% | 8.48% (active) | 39% | 28.8% | 20.9% | 33.9%
3 | O=C(NC1CCN(Cc2ccccc2)CC1)c1cc2nc(-c3ccc(Cl)s3)cc(C(F)(F)F)n2n1 | 90.8% | 113% | 70.7% | 26.6% | 51.9% | -31.9% (active) | 81.9% | 102% | -48.6% (active) | 83.3% | 5.49% (active) | -84.1% (active) | 57.1% | 94.8% | 66.7% | -68.6% (active) | 2.96% (active) | -65.5% (active) | 48.7% | 94.7%
4 | COc1ccc(/C=C/C(=O)c2ccc3cc(OC)c(OC)cc3c2)cc1OC | 51.7% | 56% | 36% | 40.7% | 51.4% | 31.9% | 19.5% | 42.9% | 25.9% | 46.7% | 8.48% (active) | 90.6% | 101% | 84.2% | 70.7% | 70.8% | 23.5% | 70.2% | 64.2% | 27.5%
5 | O=C1OC(c2ccccc2)(c2ccccc2)c2ccsc21 | 113% | 90.7% | 117% | 98.8% | 87.1% | 92.6% | 101% | 103% | 121% | 104% | 87% | 87.2% | 100% | 114% | 97.3% | 97.2% | 98.9% | 103% | 106% | 95.2%
6 | O=C(Nc1ncc(Cc2cccc(C(F)(F)F)c2)s1)C1COc2ccccc2O1 (stereo not given) | 88.6% | 91.2% | 92.1% | 97.7% | 72.2% | 67.8% | 74.7% | 99.2% | 104% | 105% | 63.3% | 71.8% | 95.1% | 79% | 87.6% | 86.4% | 95.8% | 88.1% | 88.5% | 72%
7 | O=c1oc2ccc(Cl)cc2c(=O)n1-c1ccc(F)cc1F | 7.47% (active) | 3.62% (active) | 4.11% (active) | 7.56% (active) | -22.9% (active) | -23% (active) | 4.94% (active) | 9.41% (active) | 64.9% | 18.7% | 9.99% (active) | -23.8% (active) | 4.44% (active) | 2.26% (active) | 12.3% | -7.12% (active) | 13.2% | -13.1% (active) | 20.3% | 13.5%
8 | Oc1c(C(Nc2ccccn2)c2cccc(Oc3ccccc3)c2)ccc2cccnc12 (stereo not given) | -73.3% (active) | -94.4% (active) | -95.7% (active) | -86.3% (active) | -86.9% (active) | -84.7% (active) | -81.8% (active) | -81.4% (active) | -90.8% (active) | -96% (active) | -64.1% (active) | -74.8% (active) | -89.3% (active) | -92% (active) | -86.7% (active) | -86.9% (active) | -93.1% (active) | -77.1% (active) | -68.6% (active) | -57.6% (active)
9 | C=CCN1C(=O)/C(=c2\sc3n(c2=O)NC2C(N=3)N(CC)C(=O)N2CC)c2ccccc21 (stereo not given) | 43.7% | 57% | 62.7% | 15% | 108% | 25.9% | 42.5% | 57.5% | 11.1% | 26% | 11.3% | 67.6% | 38.4% | 13.7% | 59.7% | 37.3% | -5.16% (active) | 82.4% | 16.5% | 25%
10 | O=C(Nc1ccc(Br)cc1F)c1cc(Cl)ccc1O | -8.01% (active) | 4.59% (active) | -14% (active) | 3.19% (active) | -18.8% (active) | -8.76% (active) | 8.65% (active) | -6.93% (active) | 24.2% | 11.8% | 5.34% (active) | -34.7% (active) | -27.9% (active) | -0.138% (active) | 2.69% (active) | -62.6% (active) | -1.11% (active) | -14% (active) | -28.3% (active) | 2.29% (active)
11 | COc1ccc(/C=C/C(=O)c2c(C)nc3ccccc3c2/C=C/c2ccccc2)cc1O | 50.6% | 42.3% | 88.6% | 22.8% | 65.6% | 14.9% | 39.5% | 99.4% | 109% | 45.7% | 20.9% | 86.3% | 52.7% | 64.1% | 57.7% | 90.8% | 81.7% | 68.7% | 15.9% | 39.1%
12 | COc1ccc(C2C3=C(COC3=O)N(CCO)c3cc4c(cc32)OCCO4)cc1 (stereo not given) | 97.2% | 125% | 80.4% | 77.4% | 102% | 58.2% | 76.6% | 87.5% | 84.2% | 106% | 53.1% | 103% | 91.2% | 75.5% | 86.5% | 55.8% | 83.1% | 69% | 77.7% | 65.6%
13 | CN1C(=O)N(C)C2C1NN=c1s/c(=C\c3ccc(Cl)cc3Cl)c(=O)n12 (stereo not given) | 29% | 38.3% | 54.3% | 3.01% (active) | 97.6% | 17.5% | 25.1% | 24% | 1.82% (active) | 5.98% (active) | 7.76% (active) | 62.4% | 30.4% | 16.2% | 31.6% | 17.4% | 1.09% (active) | 75.8% | 7.37% (active) | 15.8%
14 | CCCCC(O)(c1ccc(Cl)cc1)C(CN1CCOCC1)c1ccc(Cl)cc1 (stereo not given) | 31.2% | 70.8% | 60.1% | 19.4% | -3.36% (active) | 19.8% | 29.6% | 53.8% | 100% | 58.2% | 17.9% | 61.2% | 35.8% | 18.5% | 40.2% | 40.9% | 68.8% | 39.4% | 28.6% | 34.9%
15 | COc1cc(CNC(=O)c2ccsc2Nc2ccnc(C(F)(F)F)c2)ccc1O | 92.3% | 95.3% | 126% | 102% | 81.3% | 87% | 100% | 98.1% | 106% | 107% | 96.6% | 64.4% | 102% | 106% | 94.1% | 104% | 102% | 107% | 100% | 99.1%
16 | O=S1(=O)CCN(Cc2ccccc2)CC1 | 98.4% | 110% | 96.7% | 103% | 79.5% | 104% | 104% | 95.3% | 107% | 103% | 101% | 112% | 105% | 121% | 92.2% | 97% | 95.6% | 105% | 90.3% | 92.8%
